Results filed as inconclusive are left out. The source made the active and inactive calls. Calls come from the whole dose curve; as a rule, active = well fitted cell-killing curve with a large enough effect; inconclusive = small, poorly fitted or top-dose-only effect, or effect the other way; inactive = flat fitted curve, though single readings scatter.
System: OV90
Assay: Primary qHTS to identify gynecologic anti-cancer compounds using libraries of approved drugs and bioactive compounds (AID 1345084); note: nearly all actives have a fitted effect of over 55% in size
Conditions: Gynecologic cancer cell panel viability, ATPlite luminescence, 48 h; series mostly up to 57.5 µM; activity change, negative = cytotoxicity: at the top concentration
Method in brief: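 Five-concentration response, 48 h; readout is ATP-driven luciferase luminescence.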
% is set by controls: 0 for no effect and ±100 for the full control effect.

SMILES | activity change, negative = cytotoxicity
C/C=C(\C)C(=O)O[C@H]1[C@@H](O[C@]2(COC(=O)CC(C)C)O[C@H](COC(=O)C(C)CC)[C@@H](OC(C)=O)[C@@H]2O)O[C@H](COC(C)=O)[C@@H](O)[C@@H]1O (some centres not stated) | -1.41% [at 25.3 µM] (inactive)
C=C(C(=O)O)C1CC2=C(C)CCCC2(C)C[C@@H]1O (some centres not stated) | 2.03% (inactive)
O=C(NCc1ccc(F)cc1)C(=O)c1c[nH]c2ccccc12 | -2.27% (inactive)
C/C(=C\C=C\C(C)C1CCC2(C)C3CCC4C(C)(C)C(=O)CCC45CC35CCC12C)C(=O)O (configuration not stated) | 9.93% [at 25.3 µM] (inactive)
C/C(=C\CCC(C)CCO)C(=O)OC1(C)CCC2C(C(=O)O)=COC(OC3OC(CO)C(O)C(O)C3O)C21 (configuration not stated) | 2.06% [at 25.3 µM] (inactive)
CC(=O)O[C@@H]1[C@@H](OC(=O)/C=C/c2ccccc2)[C@@H](OC(C)=O)[C@H](O[C@H]2[C@@H]3C=CO[C@@H](O[C@@H]4O[C@H](CO)[C@@H](O)[C@H](O)[C@H]4O)[C@@H]3[C@@]3(CO)O[C@@H]23)O[C@H]1C | -1.2% [at 25.3 µM] (inactive)
N#Cc1ccc(C(=O)N2CCC3(CC2)N=C(N)c2c(F)ccc(F)c2N3)cn1 | 8.4% (inactive)
CCCCc1ccc(C(=O)Nc2cc(-c3ccc(Cl)cc3)nn2-c2ccc(Cl)cc2)cc1 | 20.6% (inactive)
CC(C)c1cc2c(c(O)c1O)[C@@]13CCCC(C)(C)[C@@H]1[C@H](OC3=O)C2=O | -0.75% [at 38.5 µM] (inactive)
Nc1nc2c(c(N3CCNCC3)n1)CCC1=C2[C@@H]2CCCC[C@@H]2O1 | -29.7% (inactive)
CC1(C)CC[C@]2(C(=O)O)CC[C@]3(C)C(=CCC4[C@@]5(C)CC[C@H](O[C@@H]6O[C@H](C(=O)O)[C@@H](O[C@@H]7OC[C@@H](O)[C@H](O)[C@H]7O)[C@H](O)[C@H]6O)C(C)(C)C5CC[C@]43C)C2C1O (some centres not stated) | 5.05% [at 25.3 µM] (inactive)
C=C1CCC2C(C)(C)C(O)CCC2(C)C1CCC(C)CCOC(C)=O (configuration not stated) | -6.17% [at 38.5 µM] (inactive)
CC(C)(C)NS(=O)(=O)c1cncc(-c2cc(F)c3nc(N)nn3c2)c1 | 2.6% (inactive)
C/C=C/C=C/C(O)=C1\C(O)=C(C)C(=O)[C@@]2(C)OC(=O)[C@@](C)(NC(=O)/C=C/C(=O)O)[C@@H]12 | -2.35% [at 25.3 µM] (inactive)
C[C@@H]1CCC2C(C)(C)[C@H](O)CC[C@]2(C)[C@@]12Cc1c(O)cc3c(c1O2)CN([C@@H](CCC(=O)O)C(=O)O)C3=O (some centres not stated) | 6.4% [at 25.3 µM] (inactive)
C[C@@H]1O[C@@H](O[C@H]2[C@H](OC(=O)[C@]34CCC(C)(C)C[C@H]3C3=CCC5[C@@]6(C)C[C@H](O)[C@H](O[C@@H]7O[C@H](CO)[C@@H](O)[C@H](O)[C@H]7O)[C@@](C)(CO)C6[C@H](O)C[C@@]5(C)[C@]3(C)CC4)OC[C@H](O)[C@@H]2O)[C@H](O)[C@H](O)[C@H]1O[C@@H]1OC[C@@H](O)[C@H](O[C@@H]2OC[C@](O)(CO)[C@H]2O)[C@H]1O (some centres not stated) | 1.6% [at 6.55 µM] (inactive)

SMILES | activity change, negative = cytotoxicity
C1CCC[C@H]2CCCN3CC[C@@H](CCCCCC[C@@H]4CCCN5CC[C@@H](CC1)O[C@@H]45)O[C@@H]23 | -15.5% [at 0.155 µM] (inactive)
Cc1[nH]c2ccccc2c1C1=C(NCCc2ccc(F)cc2)C(=O)N(C)C1=O | 6.85% (inactive)
OC[C@H]1O[C@@H](O[C@H]2[C@H](OCCc3ccccc3)O[C@H](CO)[C@@H](O)[C@@H]2O)[C@H](O)[C@@H](O)[C@@H]1O | 6.44% [at 25.3 µM] (inactive)
C=C1[C@@H]2CC[C@@H]3[C@@](CCC4C(C(=O)O)(C(=O)O)C[C@@H](O[C@@H]5O[C@H](CO)[C@@H](O)[C@H](O)[C@H]5OC(=O)CC(C)C)C[C@]43C)(C2)[C@H]1O (some centres not stated) | 0.518% [at 25.3 µM] (inactive)
CC(=O)C1=C(C)N(c2cccc(C(F)(F)F)c2)C(=O)N[C@H]1c1ccc(C#N)nc1 | 5.76% [at 11.6 µM] (inactive)
CC(CCC1(O)OC2CC3C4CCC5CC(O[C@@H]6O[C@H](CO)[C@@H](O)[C@H](O)[C@H]6O[C@@H]6O[C@@H](C)[C@H](O)[C@@H](O)[C@H]6O)C(O)CC5(C)C4CCC3(C)C2C1C)CO[C@@H]1O[C@H](CO)[C@@H](O)[C@H](O)[C@H]1O (some centres not stated) | 22.7% [at 11.6 µM] (inactive)
OCC1OC(Oc2cc(O)cc(/C=C/c3ccc(O)cc3)c2)C(O)C(O)C1O (configuration not stated) | -4.11% [at 38.5 µM] (inactive)
CC1=CC(=O)CC(C)(C)[C@@]1(O)CC[C@@H](C)O[C@@H]1O[C@H](CO)[C@@H](O)[C@H](O)[C@H]1O | -6.24% [at 38.5 µM] (inactive)
CC1(C)CCC[C@@]2(C)C1[C@H](OC(=O)/C=C/C=C/C(=O)O)C=C1COC(=O)[C@@]12O (some centres not stated) | -2.88% [at 38.5 µM] (inactive)
O=C1NC2CCc3nc4ccccc4c(=O)n3C2=Nc2ccccc21 (configuration not stated) | 6.91% [at 38.5 µM] (inactive)
CC(C)[N+]1(C)C2CCC1CC(OC(=O)C(CO)c1ccccc1)C2 (configuration not stated) | 0.0625% (inactive)
COc1cc2oc(-c3ccc(O)cc3O)cc2c(OC)c1CC=C(C)C | 5.28% [at 38.5 µM] (inactive)
CC(=O)OC1C(O)CC2(C)C(CCC(C)C23Cc2c(O)cc(CO)c(C=O)c2O3)C1(C)C (configuration not stated) | 11.5% [at 25.3 µM] (inactive)
Cc1[nH]nc(C(F)(F)F)c1Cc1sc2c(c1C(=O)N1C[C@](C)(O)CO1)c(=O)n(C)c(=O)n2C(C)C | -35.8% (inactive)
O=C(CC1C(=O)Nc2ccccc21)OC[C@H]1O[C@@H](OCCc2ccc(O)cc2)[C@H](O)[C@@H](O)[C@@H]1O (some centres not stated) | -1.58% [at 25.3 µM] (inactive)
CC1CCC23COC(=O)C2=CC(O)CC3C1(C)CCC1=CC(O)OC1=O (configuration not stated) | -8.64% [at 38.5 µM] (inactive)

— PubChem BioAssay (NCATS)
